The results in this text go back to PubChem BioAssay (NCI).

Structures are written as SMILES. The panel holds about 79,000 compounds, 15% with a hit somewhere; the sample as a whole holds those more often. Unmarked numbers belong to inactive results. Calls of active or inactive are those of the source. Cut-off read from the data, not from the text of the source: active = growth inhibition above about 70%; inactive = the rest.

Experiment [1] in a line: NCI Yeast Anticancer Drug Screen. Data for the rad50 strain (AID 155).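 Note: 0% = growth of vehicle-only cultures of the same strain.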 As to conditions: S. cerevisiae rad50 strain growth inhibition; at 50.0 µM; hits give high values. A digest of the protocol:
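Vehicle-treated cultures provide the reference for the growth inhibition reported for compound-exposed, repair-deficient yeast.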

Experiment [2] in a line: NCI Yeast Anticancer Drug Screen. Data for the mec2-1 strain (AID 157). The settings on record: S. cerevisiae mec2-1 strain, at 50.0 µM, hits give high values. The gist of the method:
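Strain: mec2-1 (DNA repair/cell cycle alteration). Compound exposure, then growth measured; inhibition expressed relative to vehicle.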

The nature of experiment [3]: NCI Yeast Anticancer Drug Screen. Data for the sgs1 mgt1 strain (AID 161).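 Note: 0% = growth of cultures given vehicle only.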 As to conditions: S. cerevisiae sgs1 mgt1 strain, at 50.0 µM, hits give high values. The gist of the method: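 Genetically altered yeast, compound exposure, growth inhibition relative to vehicle.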
Experiment [4] is described as follows: NCI Yeast Anticancer Drug Screen. Data for the cln2 rad14 strain (AID 165).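 Note: 0% = growth equal to vehicle treated cultures.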 The settings on record: S. cerevisiae cln2 rad14 strain, at 50.0 µM, hits give high values. A digest of the protocol:
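Compounds are applied to the cln2 rad14 yeast strain, and growth is then compared with that of vehicle-treated cultures to give inhibition.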

Experiment [5] can be described thus: NCI Yeast Anticancer Drug Screen. Data for the bub3 strain (AID 167). The settings on record: S. cerevisiae bub3 mutant strain, at 50.0 µM, hits give high values. A digest of the protocol: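 Mutant yeast screening strain plus compound; vehicle-treated cultures serve as the 0% inhibition reference.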
A short description of experiment [6]: NCI Yeast Anticancer Drug Screen. Data for the mlh1 rad18 strain (AID 175). As to conditions: S. cerevisiae mlh1 rad18 strain growth inhibition; at 50.0 µM; hits give high values. The gist of the method:
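Read-out is yeast growth inhibition, calculated against vehicle-only controls. The compound was applied to a strain engineered with DNA damage repair alterations.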

Take `Nc1ccc2ccsc2c1`: the growth inhibition in experiment [1] was 1.6%; in experiment [2], -22.7%; in experiment [3] it was 26.2%; in experiment [4], 17.1%; in experiment [5], 12.9%; in experiment [6], 35.5%.
Consider `O=C(O)/C=C/C(O)C1CCCCC1` (stereo not drawn), for which the growth inhibition in experiment [1] is -31.1%; in experiment [2], -8.35%; in experiment [3], -0.95%; in experiment [4], -23.1%; in experiment [5], 1.05%; in experiment [6], -4.65%.
With `CCOC(=O)CCC(NC(=O)c1ccc(Nc2cnc3cc(C(F)(F)F)ccc3n2)cc1)C(=O)OCC` (stereo not drawn), the growth inhibition in experiment [1] was 0.1%; in experiment [2], -12.8%; in experiment [3] it was -5.85%; in experiment [4], 19.9%; in experiment [5] it was 3.4%; in experiment [6], -4.65%.
As to `Cc1cc(C)c(N=Nc2cc(C)c(N)cc2N)c(S(=O)(=O)O)c1`, the growth inhibition is -21.6% in experiment [1]; -1.35% in experiment [2]; -2.1% in experiment [3]; -61.5% in experiment [4]; 7.3% in experiment [5]; 10.8% in experiment [6].
Take `CC(=O)c1ccc2ccccc2c1`: the growth inhibition in experiment [1] was 24.4%; in experiment [2], 7.8%; in experiment [3], 4.3%; in experiment [4], 2.75%; in experiment [5], -0.1%; in experiment [6], 16.2%.
For the compound `C1CCC(NCCNC2CCCCC2)CC1`, the growth inhibition in experiment [1] is 11.8%; in experiment [2] it was -16.9%; in experiment [3], 5.5%; in experiment [4] it was 18.6%; in experiment [5], -2.8%; in experiment [6] it was 10.3%.
As for `O=C(Nc1nccs1)Nc1ccc(Cl)cc1[N+](=O)[O-]`, the growth inhibition is 0.1% in experiment [1]; 33.6% in experiment [2]; 34.6% in experiment [3]; -6.95% in experiment [4]; 24.8% in experiment [5]; 34.4% in experiment [6].
For `O=c1c(-c2ccccc2)c(O)on1/C=C1/C=CC=N1`, the growth inhibition is -8.6% in experiment [1]; -25.2% in experiment [2]; 3.5% in experiment [3]; 3.8% in experiment [4]; 7.2% in experiment [5]; 1.5% in experiment [6].
For `CC1(O)c2ccccc2-c2c1n([O-])c1ccccc1[n+]2=O` (stereo not drawn), the growth inhibition in experiment [1] was 7.9%; in experiment [2], -6.2%; in experiment [3] it was 12.2%; in experiment [4], -43.9%; in experiment [5] it was -1.8%; in experiment [6], 3.9%.
With `C/C(CC(=O)Nc1cc(C)ccc1C)=N/N=C(N)N`, the growth inhibition in experiment [1] was -24.6%; in experiment [2], -28.3%; in experiment [3], -11.5%; in experiment [4], 17.8%; in experiment [5], -22.9%; in experiment [6], -8.55%.
In the case of `COc1ccc(NC(=O)CC(=O)NN)cc1`, the growth inhibition in experiment [1] was -5.4%; in experiment [2], -0.05%; in experiment [3], 3.4%; in experiment [4], -1.5%; in experiment [5], -9.55%; in experiment [6], 9.2%.
`Nc1ccc(I)cn1`: the growth inhibition in experiment [1] is -3.35%; in experiment [2] it was 5.7%; in experiment [3], -3.65%; in experiment [4], -11.7%; in experiment [5] it was 14.6%; in experiment [6], -3.95%.
Consider `Cc1c(CCC(C)C)oc2cc3oc(CCC(C)C)c(C)c3cc12`, for which the growth inhibition in experiment [1] was 21.7%; in experiment [2], 2.2%; in experiment [3] it was 2%; in experiment [4], -4.8%; in experiment [5], 6.3%; in experiment [6] it was 18.5%.
For `COC1(OC)C2(Cl)CCC1(Cl)C(OC(C)=O)C2` (stereo not drawn), the growth inhibition in experiment [1] is -21.4%; in experiment [2], -5%; in experiment [3], 4.65%; in experiment [4], 26.8%; in experiment [5], -8%; in experiment [6] it was -10.7%.
Regarding `CSCCC(C(=O)O)N(C)C` (stereo not drawn), the growth inhibition is -4.3% in experiment [1]; -21.3% in experiment [2]; -17.3% in experiment [3]; -2.9% in experiment [4]; -19.6% in experiment [5]; -18% in experiment [6].
Take `Nc1cc(=O)[nH]c(NCCCC(N)C(=O)O)n1` (stereo not drawn): the growth inhibition is 5.95% in experiment [1]; 8.8% in experiment [2]; 6.55% in experiment [3]; -15.7% in experiment [4]; 0.85% in experiment [5]; 8.9% in experiment [6].
As to `CCCN1c2c3c(O)c4c(O)c(C)c5c(c4c2O)C(=O)C(C)(O/C=C/C(OC)C(C)C(OC(C)=O)C(C)C(O)C(C)C(O)C(C)/C=C/C=C(/C)C(=O)N3C1C)O5` (stereo not drawn), the growth inhibition in experiment [1] is 22.6%; in experiment [2], 35.9%; in experiment [3], 44%; in experiment [4] it was 37.2%; in experiment [5] it was 19%; in experiment [6] it was 18.2%.
With `Nc1ccc(Nc2c3ccccc3nc3ccccc23)cc1`, the growth inhibition was 96% (active) in experiment [1]; 33% in experiment [2]; 23.4% in experiment [3]; 10.3% in experiment [4]; 23.4% in experiment [5]; 69.3% in experiment [6].
Turning to `NC(N)=Nc1ccc(CC(N)C(=O)NCC(=O)C(CC(=O)O)c2ncc(NC(=O)C(F)(F)F)o2)cc1` (stereo not drawn), the growth inhibition is -17.4% in experiment [1]; -1.75% in experiment [2]; -5.15% in experiment [3]; -4% in experiment [4]; -19.6% in experiment [5]; 7.35% in experiment [6].
`CCCCOC(=O)/C(=C\c1cccc(OC)c1)NC(=O)c1ccccc1`: the growth inhibition in experiment [1] was 15.8%; in experiment [2] it was 14.9%; in experiment [3], 28.5%; in experiment [4] it was 11.2%; in experiment [5], 58.2%; in experiment [6], 34.6%.
Consider `CCOCCN1CCN(CCOCC)CC1`, for which the growth inhibition is -11.9% in experiment [1]; -9.75% in experiment [2]; -9.65% in experiment [3]; -18.4% in experiment [4]; 27.6% in experiment [5]; 14% in experiment [6].
On to `Cc1ccccc1N=Nc1c(C)nc(N)nc1-c1ccccc1`, for which the growth inhibition in experiment [1] is 1%; in experiment [2], 8.6%; in experiment [3], 6.2%; in experiment [4] it was -12.6%; in experiment [5], -14.5%; in experiment [6], 12.2%.
As for `O=[N+]([O-])c1ccc(N/N=C/C(Br)(Br)Br)c([N+](=O)[O-])c1`, the growth inhibition was -5.85% in experiment [1]; -0.65% in experiment [2]; -21.2% in experiment [3]; -11.9% in experiment [4]; -14.4% in experiment [5]; -27.9% in experiment [6].
As for `CCOC(=O)CCC(C)=O`, the growth inhibition in experiment [1] was 22.8%; in experiment [2], 11.2%; in experiment [3], 14.9%; in experiment [4] it was 20.5%; in experiment [5], 14.7%; in experiment [6] it was 11%.
For the compound `CCOC(=O)c1cnc(SC)nc1Nc1cccc(Cl)c1Cl`, the growth inhibition was 1.15% in experiment [1]; 99% (active) in experiment [2]; 35.9% in experiment [3]; 98.1% (active) in experiment [4]; 98.8% (active) in experiment [5]; 25.1% in experiment [6].
Consider `CC(=O)OCC1OC(OC(C)=O)C(N)C(OC(C)=O)C1OC(C)=O` (stereo not drawn), for which the growth inhibition in experiment [1] was 2.15%; in experiment [2] it was 11.8%; in experiment [3] it was 11.9%; in experiment [4] it was 9.05%; in experiment [5], -15.9%; in experiment [6], 19.4%.
Regarding `O=C([CH-]C(=O)C(F)(F)F)c1ccccc1.O=C([CH-]C(=O)C(F)(F)F)c1ccccc1.O=C([CH-]C(=O)C(F)(F)F)c1ccccc1.[Ru+3]`, the growth inhibition in experiment [1] was -11.2%; in experiment [2], -13.8%; in experiment [3], -11.5%; in experiment [4], -22.7%; in experiment [5] it was 9.8%; in experiment [6], 4.75%.
Turning to `CCOC(=O)C(=CNc1ccc(F)c(F)c1)C(=O)OCC`, the growth inhibition in experiment [1] is -0.4%; in experiment [2], 1.55%; in experiment [3], -8.35%; in experiment [4], -2.2%; in experiment [5] it was 26.1%; in experiment [6] it was -36%.
On to `CCOC(=O)c1c[nH]c2c(C(F)(F)F)cccc2c1=O`, for which the growth inhibition was 15.6% in experiment [1]; -9.1% in experiment [2]; 1.55% in experiment [3]; 8.75% in experiment [4]; 24.6% in experiment [5]; 14.6% in experiment [6].
With `O=C(O)c1sccc1Cc1ccsc1`, the growth inhibition in experiment [1] was -6.85%; in experiment [2], -10.8%; in experiment [3], -8.65%; in experiment [4], -27.6%; in experiment [5], -25.9%; in experiment [6] it was 5%.
Turning to `Cn1c2ccccc2c(=O)c2c(O)cc3c(c21)C=CC1(CCCCC1)O3`, the growth inhibition in experiment [1] was -4.75%; in experiment [2], 11.4%; in experiment [3], -2.25%; in experiment [4] it was 19.1%; in experiment [5] it was -5.65%; in experiment [6], 25.1%.
As for `O=C(c1ccccc1)c1ccc(OCCOc2ccc(C(=O)c3ccccc3)cc2)cc1`, the growth inhibition in experiment [1] is -0.7%; in experiment [2], -1.7%; in experiment [3] it was 2.15%; in experiment [4] it was -15.1%; in experiment [5], 3.9%; in experiment [6], -13.2%.
On to `Cc1ncc(CO)c(CN)c1O`, for which the growth inhibition is -0.55% in experiment [1]; -21.4% in experiment [2]; -38% in experiment [3]; -23.4% in experiment [4]; -28.4% in experiment [5]; -1.75% in experiment [6].
Turning to `C(=Nc1ccccc1)Nc1ccccc1`, the growth inhibition is 2.85% in experiment [1]; 15.1% in experiment [2]; 16.4% in experiment [3]; 25.9% in experiment [4]; -15.4% in experiment [5]; -12.8% in experiment [6].
For the compound `N#CC1CC2c3ccccc3C1([N+](=O)[O-])c1ccccc12` (stereo not drawn), the growth inhibition in experiment [1] is 54.5%; in experiment [2], 26.9%; in experiment [3], 12.8%; in experiment [4] it was 43%; in experiment [5], 45%; in experiment [6], 70.7% (active).
`CC1CC(=O)N2CCCNC2=C1C#N` (stereo not drawn): the growth inhibition was -0.55% in experiment [1]; 4.6% in experiment [2]; 12.8% in experiment [3]; 19.2% in experiment [4]; 3.75% in experiment [5]; 26.1% in experiment [6].
Regarding `CCOc1ccccc1NC(=O)c1c(Br)c(Br)c(Br)c(Br)c1C(=O)O`, the growth inhibition was 5.6% in experiment [1]; -16.8% in experiment [2]; -1.8% in experiment [3]; -4.15% in experiment [4]; 6.05% in experiment [5]; -17.6% in experiment [6].
With `Cc1nc(Cc2ccc(O)c(O)c2)c(C)o1`, the growth inhibition is 6.7% in experiment [1]; 13.9% in experiment [2]; 3.95% in experiment [3]; -17.2% in experiment [4]; -18% in experiment [5]; 8.2% in experiment [6].
